The whole screen tested about 360,000 compounds, of which about 510 (0.14%) were called active. This excerpt belongs to a sample that is enriched for actives. Unmarked numbers belong to inactive results.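 How the source made its calls: active means mean normalized replicate activity at least 40 and at least half of replicates scoring 40 or more; inconclusive means only one of the two criteria met; inactive means mean below 40 and under half of replicates reaching 40.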
Target: DNA repair and recombination protein RAD54-like (Homo sapiens) (UniProt Q92698)
Test: inhibitors of human RAD54 branch migration, primary screen, biochemical, fluorescence, single point (AID 602329);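 further: 0% = median of neutral control wells and 100% = median of positive control wells; inhibitors cause a drop in the FAM fluorescence signal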
Conditions: RAD54 Holliday junction branch migration, FAM/BHQ fluorescence; at 10.4 µM; hits give high values

DNA repair and recombination protein RAD54-like (Homo sapiens), sequence (Q92698 whole entry, looked up): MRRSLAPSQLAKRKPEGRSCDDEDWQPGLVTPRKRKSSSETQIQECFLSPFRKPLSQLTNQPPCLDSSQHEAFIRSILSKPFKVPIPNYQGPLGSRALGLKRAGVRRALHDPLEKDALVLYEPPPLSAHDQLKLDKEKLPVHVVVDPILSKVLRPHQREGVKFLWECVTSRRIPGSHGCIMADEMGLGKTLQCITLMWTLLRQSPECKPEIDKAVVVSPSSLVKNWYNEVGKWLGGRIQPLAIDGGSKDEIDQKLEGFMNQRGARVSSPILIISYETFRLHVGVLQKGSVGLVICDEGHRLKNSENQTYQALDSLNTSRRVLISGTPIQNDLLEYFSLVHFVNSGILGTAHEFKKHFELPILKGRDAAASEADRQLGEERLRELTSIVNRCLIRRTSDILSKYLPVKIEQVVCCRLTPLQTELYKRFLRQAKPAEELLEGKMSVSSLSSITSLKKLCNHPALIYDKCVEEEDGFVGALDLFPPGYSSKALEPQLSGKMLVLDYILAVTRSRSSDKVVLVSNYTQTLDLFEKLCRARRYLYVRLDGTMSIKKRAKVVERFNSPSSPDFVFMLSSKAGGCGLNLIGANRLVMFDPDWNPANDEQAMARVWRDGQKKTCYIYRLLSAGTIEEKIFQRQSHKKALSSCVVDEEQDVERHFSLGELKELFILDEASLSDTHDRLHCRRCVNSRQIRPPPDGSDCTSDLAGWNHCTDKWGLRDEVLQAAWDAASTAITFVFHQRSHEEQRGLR

SMILES | inhibition
C/C=C/c1cnc2c(c1)C(=O)N([C@@H](C)CO)C[C@H](C)[C@H](CN(C)C(=O)CN1CCOCC1)O2 | 2.37%
COc1cccc(C(=O)Nc2ccc3c(c2)C(=O)N(C)[C@@H]2CC[C@@H](CC(=O)NCCCN4CCOCC4)O[C@@H]2CO3)c1 | 8.84%
C/C=C/c1ccc2c(c1)O[C@H](CN(C)C(=O)CN(C)C)[C@H](C)CN([C@@H](C)CO)S2(=O)=O | -12.5%
C[C@@H]1CN([C@@H](C)CO)C(=O)Cc2cc(NC(=O)Nc3ccc4c(c3)OCO4)ccc2O[C@@H]1CN(C)S(=O)(=O)c1ccc(Cl)cc1 | 1.58%
CC(=O)N1[C@@H]2Cn3c(ccc(C4=CCCC4)c3=O)[C@H]1[C@@H](C(=O)NC1CCC1)[C@@H]2CO | 7.46%
COc1ccc(S(=O)(=O)N(C)C[C@@H]2OCCCC[C@@H](C)Oc3ccc(NC(=O)CCCN(C)C)cc3C(=O)N([C@@H](C)CO)C[C@@H]2C)cc1 | -3.63%
C[C@H]1CN([C@@H](C)CO)C(=O)c2cc(C#CC3CCCC3)cnc2O[C@@H]1CN(C)C(=O)Cc1ccccn1 | 3.4%
Cc1ccc(S(=O)(=O)Nc2ccc3c(c2)C(=O)N([C@@H](C)CO)C[C@H](C)[C@@H](CN(C)C(=O)Nc2ccc(F)cc2)OCCCC[C@H](C)O3)cc1 | 8.58%
CN1c2ccc(-c3cccc(C#N)c3)cc2[C@@H]2[C@@H](CCN2C(=O)NC2CCCCC2)[C@@H]1CO | -3.76%
O=C(C[C@H]1CC[C@H]2[C@@H](COC[C@H](O)CN2C(=O)c2ccncc2)O1)NCc1cc(F)cc(F)c1 | 1.6%
CN(C)C(=O)C[C@@H]1C[C@@H]2c3cc(NC(=O)NC4CCCCC4)ccc3O[C@@H]2[C@H](CO)O1 | -2.4%
Cc1cccc(N(C)C(=O)c2cc3c(=O)[nH]c4ccc(C)cc4c3s2)c1 | -5.82%
C=CC(=O)Nc1ccc(Nc2ccnc(Nc3ccc(N4CCN(C)CC4)cc3)n2)cc1 | 81.2% (active)
COc1ccc(NC(=O)N(C)C[C@H]2OCCCC[C@@H](C)Oc3ccc(NC(=O)c4ccncc4)cc3C(=O)N([C@@H](C)CO)C[C@H]2C)cc1 | 2.64%
C[C@H]1CN([C@@H](C)CO)S(=O)(=O)c2ccc(-c3cccnc3)cc2O[C@H]1CN(C)C(=O)C1CCCCC1 | 0.93%
C#CCOCCOCCOCCNc1nc(N2CCN(C(=O)[C@H](CCCCN)n3cc([C@@H](N)C(C)CC)nn3)CC2)nc(N2CCN(C(=O)[C@H](Cc3ccc(O)cc3)n3cc([C@@H](N)C(C)CC)nn3)CC2)n1 (stereo partly specified) | -6.01%
CCCNC(=O)N(C)C[C@@H]1Oc2ncc(-c3cccc(C#N)c3)cc2C(=O)N([C@@H](C)CO)C[C@H]1C | 7.71%
CNC[C@H]1Oc2cc(C#Cc3ccccc3)ccc2S(=O)(=O)N([C@@H](C)CO)C[C@@H]1C | 1.19%
CCNC(=O)[C@@H]1[C@@H](CO)[C@@H]2Cn3c(ccc(C4=CCCC4)c3=O)[C@H]1N2Cc1ccccc1 | 2.92%
NC(N)=Nc1nc(-c2ccccc2)c2cc(Cl)ccc2n1 | 58.9% (active)
CN1c2ccc(-c3ccc(F)cc3)cc2[C@@H]2[C@@H](CCN2S(=O)(=O)c2ccc(F)cc2)[C@@H]1CO | -1.5%
C[C@H]1CN([C@@H](C)CO)C(=O)Cc2cc(NS(C)(=O)=O)ccc2O[C@@H]1CN(C)S(=O)(=O)c1ccc(Cl)cc1 | 4.72%

SMILES | inhibition
Cc1ccc(S(=O)(=O)c2cc3c(=O)n4cccc(C)c4nc3n(CCc3ccccc3)c2=N)cc1C | 0.033%
COc1ccc(CCNC(=O)c2ccc3c(c2)NC(=O)C(N2CCOCC2)S3)cc1OC (stereo unspecified) | -1.36%
Cc1cccc2c1-c1sc(C(=O)NCCCN3CCc4ccccc4C3)cc1CO2 | 22%
COC(=O)C[C@H]1CC[C@H]2[C@H](COc3ccc(NC(=O)C4CC4)cc3C(=O)N2C)O1 | -2.57%
CN1CCN(CCCNC(=O)c2cc3c(=O)oc4ccccc4c3s2)CC1 | 55.7% (active)
C[C@@H]1CN([C@H](C)CO)S(=O)(=O)c2ccc(C3=CCCC3)cc2O[C@@H]1CN(C)C(=O)C1CCC1 | -3.7%
CCN(CC)CCCNC(=O)c1cc2c(=O)[nH]c3ccc(C)cc3c2s1 | 51.5% (active)
CCNC(=O)C[C@@H]1CC[C@@H]2[C@@H](COc3ccc(NC(=O)c4cccc(C(F)(F)F)c4)cc3C(=O)N2C)O1 | 7.26%
COCc1cn(CC[C@@H]2CC[C@@H](NC(=O)Nc3ccc(C(F)(F)F)cc3)[C@H](CO)O2)nn1 | -5.23%
COc1ccc(/C=C(\NC(=O)c2ccccc2)C(=O)NCCN2CCOCC2)cc1OC | -3.48%
CN1C(=O)c2cc(NS(=O)(=O)c3ccccc3F)ccc2OC[C@@H]2O[C@@H](CC(=O)NC3Cc4ccccc4C3)CC[C@@H]21 | -2.97%
C[C@@H]1CN([C@@H](C)CO)C(=O)c2cc(NC(=O)Nc3ccc(C(F)(F)F)cc3)ccc2O[C@@H](C)CCCCO[C@H]1CN(C)C(=O)CCCN(C)C | 25%
C#Cc1ccc([C@H]2C=C(C(=O)O)O[C@@H](OCC)[C@@H]2CCCO)cc1 | -9.94%
COc1ccccc1-c1ccc2n(c1=O)C[C@H]1[C@H](CO)[C@@H](C(=O)N[C@@H](C)c3ccccc3)[C@@H]2N1C | -1.98%
COc1cccc(NC(=O)N(C)C[C@H]2Oc3cc(/C=C/c4ccccc4)ccc3S(=O)(=O)N([C@H](C)CO)C[C@@H]2C)c1 | -2.16%
CCCC#Cc1ccc2c(c1)O[C@H](CN(C)C(=O)c1ccncc1)[C@H](C)CN([C@H](C)CO)S2(=O)=O | 12.3%
O=C(CC1CC1)Nc1ccc2c(c1)[C@@H]1C[C@@H](CC(=O)NC3CCCCC3)O[C@H](CO)[C@@H]1O2 | -1.82%
CCCNC(=O)N(C)C[C@H]1Oc2ncc(-c3ccc(C(=O)N(C)C)cc3)cc2C(=O)N([C@@H](C)CO)C[C@@H]1C | -0.543%
C[C@@H]1CN([C@@H](C)CO)C(=O)c2cccc(NS(=O)(=O)c3ccccc3)c2O[C@@H]1CN(C)S(=O)(=O)c1ccc(F)cc1 | -8.79%
COCC(=O)Nc1ccc2c(c1)[C@@H]1C[C@H](CC(=O)NCc3cc(F)ccc3F)O[C@@H](CO)[C@@H]1O2 | -1.13%
COc1ccc(S(=O)(=O)Nc2cccc3c2O[C@@H](CN(C)S(=O)(=O)c2c(C)noc2C)[C@@H](C)CN([C@H](C)CO)C3=O)cc1 | 4.47%
CCC(=O)N1C[C@H](C)[C@H](OC)CN(C)C(=O)c2ccc(NC(=O)c3cnccn3)cc2OC[C@@H]1C | -7.7%

SMILES | inhibition
CN1C[C@@H](CO)O[C@@H](n2cnc3c(N4CCN(CCO)CC4)ncnc32)C1 | -0.96%
Cc1cccn2c(=O)c3cc(C#N)c(=O)n(CCCN4CCOCC4)c3nc12 | 56.4% (active)
C[C@H](CO)N1C[C@H](C)[C@@H](CN(C)S(=O)(=O)c2ccc(Cl)cc2)Oc2ccc(NS(=O)(=O)c3cn(C)cn3)cc2C1=O | -4.21%
C#CCOCCOCCOCCNc1nc(N2CCN(C(=O)C([C@@H](C)O)n3cc([C@@H](N)CCCCN)nn3)CC2)nc(N2CCN(C(=O)[C@H](CCCCN)n3cc(CN)nn3)CC2)n1 (stereo partly specified) | 69.5% (active)
CO[C@H]1CN(C)C(=O)c2cc(NC(=O)C3CC3)ccc2OC[C@H](C)N(CC2CCCC2)C[C@@H]1C | -8.31%
C[C@@H]1CN([C@@H](C)CO)C(=O)c2cc(-c3ccc(C#N)cc3)cnc2O[C@H]1CN(C)C(=O)CN(C)C | 5.52%
COc1ccccc1C(=O)N1C[C@H]2[C@@H](c3ccccc31)[C@H](CO)N2C(=O)C1CC1 | -5.07%
Cc1nc2ccccc2c2oc(C(=O)NCCCN3CCC(C)CC3)cc12 | 55.2% (active)
O=C(C1CCC1)N1CC[C@H]2[C@H](CO)Nc3ccc(-c4cccc(F)c4)cc3[C@H]21 | 2.5%
C#CCOCCOCCOCCNc1nc(N2CCN(C(=O)[C@H](CO)n3cc([C@@H](N)C(C)C)nn3)CC2)nc(N2CCN(C(=O)[C@H](CCC(=O)O)n3cc([C@@H](N)[C@H](C)CC)nn3)CC2)n1 | -7.97%
Cc1noc(C)c1NC(=O)N(C)C[C@H]1Oc2ccc(NS(=O)(=O)c3ccc(Cl)cc3)cc2CC(=O)N([C@H](C)CO)C[C@@H]1C | -4.2%
Cc1cc2oc3ccc(NCCC4CCCN4C)cc3c(=O)c2cc1C (stereo unspecified) | 102% (active)
CC(=O)N(C)C[C@H]1Oc2cc(C#Cc3ccccc3F)ccc2S(=O)(=O)N([C@H](C)CO)C[C@@H]1C | 2%
CO[C@@H]1CN(C)C(=O)c2cc(NC(=O)C3CCOCC3)ccc2OC[C@@H](C)NC[C@@H]1C | 8.52%
O=C(CCCN1C(=O)c2cccc3cccc(c23)C1=O)N1CCN(Cc2ccc3c(c2)OCO3)CC1 | 8.9%
CC(=O)N(C)C[C@@H]1Oc2ncc(-c3ccccc3F)cc2C(=O)N([C@H](C)CO)C[C@@H]1C | -1.78%
COCCCn1c(C(=O)NC2CCCCC2)cc2c(=O)n3cccc(C)c3nc21 | -1.16%
C[N+](C)(CCCCCC[N+](C)(C)CCCN1C(=O)c2cccc3cccc(c23)C1=O)CCCN1C(=O)c2cccc3cccc(c23)C1=O | 115% (active)
Cc1ccc2[nH]c(=O)c(CC(=O)O)c(-c3ccccc3)c2c1 | -1.43%
CCN(C[C@@H]1[C@@H](c2ccccc2)[C@H](CO)N1C(C)=O)C(=O)NC(C)C | -5%
CC1CCN(CCCn2c(SCC(=O)NC3CCCC3)nc3ccccc3c2=O)CC1 | -8.12%
COc1ccc(NC(=O)Nc2ccc3c(c2)C(=O)N([C@@H](C)CO)C[C@H](C)[C@@H](CN(C)Cc2ccc4c(c2)OCO4)O3)cc1 | 3.59%

Reference: PubChem BioAssay AID602329 (Broad Institute, 2012)
